# Test system: VDR:RXRa (NR concentration 270 nM, RXRa partner concentration 90 nM)
# Assay: PBM binding z-score (relative to random genomic background probes); higher = stronger binding; sequences stand for … in GC…GCGATTGACAGCGTAGAATGAAGG
# Description: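 Protein-binding microarray (Agilent 4x180K custom design, double-stranded 60-nt probes: 5' GC cap, 34-nt variable region, 24-nt constant primer region; full probe sequence given). Purified or IVT nuclear receptor:RXRα heterodimers (3:1 NR:RXRα, mostly 270:90 nM) or homodimers were incubated for 1 h in PBS with 2% milk and no ligand, then detected with Alexa488 antibodies. Fluorescence from o1-orientation probes (~5 replicates averaged) was converted to z-scores against 500 random hg19 background probes. Variable regions are seed direct-repeat (DR0–DR5) sites, all their single-nucleotide variants and half-site ablations.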
row,Sequence,PBM binding z-score
1,TCTAGCTGGCCAGAGGGTCACTCAAGAGGTACGG,1.44
2,GATACAGTGTCAAGGCCAGAGTACGCGTATTGAT,0.126
3,CGAACGAGGGCATGAGTTGATAGGAAATGCCGAT,1.13
4,CAAACTAGGTCACCCGAAGGTCAAAGTCCGCATG,5.75
5,ACTATTAGTTGACTTCGGGCAACCGATACGACGC,0.179
6,ACATGTAGGTTATCGGGTCATTCAGTTTGCGCAT,5.39
7,TGAATGAGGTTATAAGATCAAGGAACGTTGCAAA,1.1
8,CAAACTAGGTCAATGGTCAAAGTCGAGCCAACCA,1.67
9,ATCTAAAGGTCGAGGTGAGTATAGAGAAAGGGAA,3.08
10,ACAATGAGGTTACCAAAGATCAGGGAAACGCTTG,1.68
11,ACAAGTTGGTCAGCTGAGGTCACACACAATTCGG,4.66
12,ACAGACAGGTGAGTGAAGGTAACTCAACTGGACG,-0.232
13,TAGCCTAGGTAAGATCGGGCCAGTATACGCTATA,-0.645
14,ATCTCTAGGGAAAGATAGTTCAGTGAATGCAAAT,0.156
15,TCTTGTACATCAAAGGTTAAGAAAGCCGAAGCCT,1.55
16,AGTCAAAGTGCACTAGGTAACGTAAGATTCAGCT,0.166
17,CGAAATAGGTCAAGGACAGTGAATCTCCGCACGC,2.46
18,TCTTGTAGATCAAAAGTTAAGAAAGCCGAAGCCT,0.386
19,TCTAGATGGTCACGGAGGTCACACACGACGGGTA,6.25
20,ATCTCTAGGTAACTAGTTCAGTGAAAGAGAGGAC,0.369

row,Sequence,PBM binding z-score
1,CCTTACGGGTCAACGTTATAGCACGGGTGGTACG,3.03
2,ACTAGCAGGCCAAGTTTGGGTCATTCAAACAAAG,1.07
3,TCAGACAGGTGAAGGTAACTCACGTACGCAGTCG,0.473
4,ATATGTCGGTTACATCCGGGTCATTCAGGCTATG,3.53
5,CGAACTAGGTAAGAACAGGACAGTGAAGGATGAT,-0.253
6,GCTATTAGTTGAAAGGGCAACCGGATGATTCTCG,0.47
7,GATACAGGGTCAGCTAGATGCCAGAGTATGGAAA,2.58
8,TAGCCTAGGTCATTAAGGGGCCAGTATAGAAAGC,2.52
9,CCGACTGGGGCAAGGTTACCATGACGCACAGCCA,-0.0991
10,GCGACTGGGGCAAAGCAGCTTACCATAAGGTTGG,-0.87
11,ATCTCTAGGTAACAAAGTTCAGTGAATGCCGAAC,3.18
12,CCTACTGGGCCATCAGGACATTGATATCAACGTT,-0.324
13,ATACCAAGGTGATCGCGAGGTCGTTGATACTAAC,3.37
14,AATACAGTGTCACTAGGCCAGAGTAGGTACGAAT,-0.0369
15,TCTGCTAGGTCAACGAAGGTCAGCTAATCTGCTA,4.97
16,CCTAGCAGGCCAGGGTCACTCAGGCATTTCGCTT,2.22
17,TCATGTAGGTAATACAGGTGAAAGTCGGCATCTA,0.207
18,AGTCAAAGTTCATCTAGGAAACGTAAGATATGCT,4.66
19,TTACCAAGGTGAAAGGTCGTAGATGCACGCCTTG,3.04
20,ATCCCTAGGTAAAAGTTCAGTGAATCCCGAGGAT,0.958

# Reference: the supplement of paper PMC6555819
